Reference: PubChem BioAssay AID1159580 (chemical genetic matrix, 2015)
Among all 5,500 compounds or so, about 2,000 (36%) were called active. Inconclusive results (about 18%) are left out. Cut-off read from the data, not from the text of the source: active = normalized growth mostly below about 0.91 (no sharp cut-off); inconclusive = no clear call, values can overlap the other calls; inactive = mostly above about 0.92. This is one part of the list.

Assay: chemical genetic growth profiling, strain panel (AID 1159580);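 note: tested at 20 µM; growth read once vehicle control cultures reached saturation at 30 °C; 1 = growth at the plate median or of vehicle wells; lower values mean less growth of the strain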
Conditions: growth OD

Measured: normalized growth

C=C1[C@H]2CC[C@@]3(C)[C@H](c4ccoc4)OC(=O)C[C@]13O[C@H]1C[C@H](O)C(C)(C)[C@H](CC(=O)OC)[C@]12C
inactive: S. cerevisiae deletion strains, locus YJR066W, strain TOR1, active compounds read low 0.936 | S. cerevisiae deletion strains, locus YJR075W, strain HOC1, active compounds read low 0.994 | S. cerevisiae deletion strains, locus YKL009W, strain mrt4, active compounds read low 0.997 | S. cerevisiae deletion strains, locus YKL068W, active compounds read low 1.02 | S. cerevisiae deletion strains, locus YKL085W, strain MDH1 (second series), active compounds read low 1 | S. cerevisiae deletion strains, locus YKL085W, strain MDH1, active compounds read low 1 | S. cerevisiae deletion strains, locus YKL160W, strain elf1, active compounds read low 0.998 | S. cerevisiae deletion strains, locus YKR001C, strain vps1, active compounds read low 1.01 | S. cerevisiae deletion strains, locus YKR026C, strain gcn3, active compounds read low 1.02 | S. cerevisiae deletion strains, locus YKR091W, strain srl3, active compounds read low 1.02 | S. cerevisiae deletion strains, locus YLL001W, strain dnm1, active compounds read low 1.01 | S. cerevisiae deletion strains, locus YLL026W, active compounds read low 1.01 | S. cerevisiae deletion strains, locus YLL041C, strain sdh2, active compounds read low 1.01 | S. cerevisiae deletion strains, locus YLR027C, strain aat2, active compounds read low 1.01 | S. cerevisiae deletion strains, locus YLR039C, strain RIC1, active compounds read low 0.969 | S. cerevisiae deletion strains, locus YLR058C, strain SHM2, active compounds read low 1.01 | S. cerevisiae deletion strains, locus YLR102C, strain apc9, active compounds read low 1.01 | S. cerevisiae deletion strains, locus YLR113W, strain HOG1, active compounds read low 1.04 | S. cerevisiae deletion strains, locus YLR221C, strain rsa3, active compounds read low 1.03 | S. cerevisiae deletion strains, locus YLR258W, strain gsy2, active compounds read low 1 | S. cerevisiae deletion strains, locus YLR262C, strain YPT6 (second series), active compounds read low 0.994 | S. cerevisiae deletion strains, locus YLR262C, strain YPT6, active compounds read low 0.938 | S. cerevisiae deletion strains, locus YLR268W, strain sec22, active compounds read low 1.01 | S. cerevisiae deletion strains, locus YLR320W, strain mms22, active compounds read low 1.03 | S. cerevisiae deletion strains, locus YLR342W, strain FKS1, active compounds read low 1.02 | S. cerevisiae deletion strains, locus YLR357W, strain rsc2, active compounds read low 1.03 | S. cerevisiae deletion strains, locus YLR370C, strain arc18, active compounds read low 1 | S. cerevisiae deletion strains, locus YLR371W, strain rom2, active compounds read low 1.02 | S. cerevisiae deletion strains, locus YLR384C, strain iki3, active compounds read low 1.01 | S. cerevisiae deletion strains, locus YLR418C, strain cdc73, active compounds read low 0.997 | S. cerevisiae deletion strains, locus YML016C, strain PPZ1, active compounds read low 1 | S. cerevisiae deletion strains, locus YML032C, strain rad52, active compounds read low 1.01 | S. cerevisiae deletion strains, locus YML120C, strain ndi1, active compounds read low 0.998 | S. cerevisiae deletion strains, locus YML124C, strain tub3, active compounds read low 1.02 | S. cerevisiae deletion strains, locus YMR058W, strain fet3, active compounds read low 1.05 | S. cerevisiae deletion strains, locus YMR078C, strain ctf18, active compounds read low 1.02 | S. cerevisiae deletion strains, locus YMR125W, strain sto1, active compounds read low 1 | S. cerevisiae deletion strains, locus YMR129W, active compounds read low 1.01 | S. cerevisiae deletion strains, locus YMR205C, strain PFK2, active compounds read low 1.01 | S. cerevisiae deletion strains, locus YMR223W, strain ubp8, active compounds read low 1.01 | S. cerevisiae deletion strains, locus YMR231W, strain pep5, active compounds read low 1.01 | S. cerevisiae deletion strains, locus YMR263W, strain SAP30, active compounds read low 1.01 | S. cerevisiae deletion strains, locus YMR307W, strain GAS1, active compounds read low 1.03 | S. cerevisiae deletion strains, locus YNL067W, strain RPL9B, active compounds read low 1 | S. cerevisiae deletion strains, locus YNL071W, strain lat1, active compounds read low 1.01 | S. cerevisiae deletion strains, locus YNL153C, strain GIM3, active compounds read low 1.01 | S. cerevisiae deletion strains, locus YNL183C, strain NPR1, active compounds read low 0.943 | S. cerevisiae deletion strains, locus YNL209W, strain ssb2, active compounds read low 1.04 | S. cerevisiae deletion strains, locus YNL233W, strain BNI4, active compounds read low 0.988 | S. cerevisiae deletion strains, locus YNL248C, strain rpa49, active compounds read low 1.05 | S. cerevisiae deletion strains, locus YNL250W, strain rad50, active compounds read low 1.01 | S. cerevisiae deletion strains, locus YNL271C, strain bni1, active compounds read low 0.995 | S. cerevisiae deletion strains, locus YNL298W, strain CLA4, active compounds read low 1.02 | S. cerevisiae deletion strains, locus YNL307C, strain MCK1, active compounds read low 1.02 | S. cerevisiae deletion strains, locus YNL322C, strain KRE1 (second series), active compounds read low 1.02 | S. cerevisiae deletion strains, locus YNL322C, strain KRE1, active compounds read low 1 | S. cerevisiae deletion strains, locus YNR049C, strain mso1, active compounds read low 1.02 | S. cerevisiae deletion strains, locus YNR052C, strain pop2, active compounds read low 1.02 | S. cerevisiae deletion strains, locus YOL006C, strain TOP1, active compounds read low 1 | S. cerevisiae deletion strains, locus YOL012C, strain htz1 0.768 | S. cerevisiae deletion strains, locus YOL147C, strain pex11, active compounds read low 1.02 | S. cerevisiae deletion strains, locus YOR001W, strain rrp6, active compounds read low 1.03 | S. cerevisiae deletion strains, locus YOR061W, strain CKA2, active compounds read low 1 | S. cerevisiae deletion strains, locus YOR069W, strain VPS5, active compounds read low 1 | S. cerevisiae deletion strains, locus YOR070C, strain gyp1, active compounds read low 1.03 | S. cerevisiae deletion strains, locus YOR080W, strain dia2, active compounds read low 1.02 | S. cerevisiae deletion strains, locus YOR083W, strain WHI5, active compounds read low 0.999 | S. cerevisiae deletion strains, locus YOR106W, strain vam3, active compounds read low 0.998 | S. cerevisiae deletion strains, locus YOR136W, strain idh2, active compounds read low 1.02 | S. cerevisiae deletion strains, locus YOR144C, strain elg1, active compounds read low 1.02 | S. cerevisiae deletion strains, locus YOR184W, strain ser1, active compounds read low 1.02 | S. cerevisiae deletion strains, locus YOR231W, strain MKK1, active compounds read low 0.985 | S. cerevisiae deletion strains, locus YOR265W, strain rbl2, active compounds read low 1 | S. cerevisiae deletion strains, locus YOR270C, strain vph1, active compounds read low 1.01 | S. cerevisiae deletion strains, locus YOR290C, strain snf2, active compounds read low 0.974 | S. cerevisiae deletion strains, locus YOR316C, strain cot1, active compounds read low 1.02 | S. cerevisiae deletion strains, locus YPL051W, strain arl3, active compounds read low 1.02 | S. cerevisiae deletion strains, locus YPL078C, strain atp4, active compounds read low 0.985 | S. cerevisiae deletion strains, locus YPL106C, strain sse1, active compounds read low 1 | S. cerevisiae deletion strains, locus YPL240C, strain hsp82, active compounds read low 1.01 | S. cerevisiae deletion strains, locus YPL256C, strain CLN2, active compounds read low 0.981 | S. cerevisiae deletion strains, locus YPR119W, strain clb2, active compounds read low 1.01 | S. cerevisiae deletion strains, locus YPR141C, strain kar3, active compounds read low 1.02 | S. cerevisiae deletion strains, locus YPR163C, strain tif3, active compounds read low 1.01 | S. cerevisiae deletion strains, locus YPR167C, strain met16, active compounds read low 1.02 | S. cerevisiae deletion strains, strain wtn01, active compounds read low 1.01 | S. cerevisiae strains, strain wild type, active compounds read low 1.01
